In PubChem BioAssay AID2315 (National Center for Advancing Translational Sciences (NCATS), 2010) one finds inhibition data, which are given here for 63 compounds.

The structures appear in SMILES notation. Where “and” joins values, the source holds several entries; their conditions need not be identical. Equal entries are not always repeated. Among all 290,000 compounds or so, about 27,000 (9.3%) were called active. Shown is part of a subset that was picked to be rich in actives. Unmarked numbers belong to inactive results. Rule as the data show it: active = inhibition mostly above about 28% (no sharp cut-off); inactive = mostly below about 43%.

The test in a line: A qHTS for Small Molecule Inhibitors of Shiga Toxin. Also: 0% is about no effect. As to conditions: Vero cells, Shiga toxin protein synthesis inhibition reporter; at 38.7 µM, stronger effect = higher value.
As to `O=C(N/N=C\c1ccc(-c2ccc(Cl)c(Cl)c2)o1)C(=O)N1CCCC1`, the inhibition was -9.82%.

With `COc1ccc(C(C)NC(=O)C2CCCC2)cc1` (stereo not drawn), the inhibition was -3.92%.

Turning to `OCCC(O)CO` (stereo not drawn), the inhibition was -8.78% and 20.3% and 19.5%.

For the compound `NNC(=O)COc1ccc(C2SCCS2)cc1`, the inhibition was 20.4%.

Regarding `COc1ccc(-c2onc3ccc(C(C)=O)cc23)cc1`, the inhibition was -4.4%.

Consider `O=C(c1cc2c(s1)CCC2)N1CCN(c2ccccc2)CC1`, for which the inhibition is 44.1%.

For `Cc1ccc(S(=O)(=O)c2c[nH]c3ccc(Cl)cc3c2=O)cc1`, the inhibition was -4.43%.

Turning to `Cc1cc(C)n(CC(O)COc2ccc(C(C)(C)C)cc2)n1` (stereo not drawn), the inhibition was -1.13%.

Consider `Cc1ccc(O)c(NC(=O)c2cc(-c3ccco3)on2)c1`, for which the inhibition is 81.4% (active).

With `COC(CNC(=O)c1ccc2c(c1)ncn2-c1cc(C)cc(C)c1)OC`, the inhibition is 4.27%.

Take `COC(=O)c1sc(NC(=S)NC(=O)c2ccc(C)cc2)nc1C`: the inhibition is 38.9%.

With `Cc1nn(CC2CC2)c(=O)n1N(C)c1ncc(C(F)(F)F)cc1Cl`, the inhibition is -23.8%.

`CCCC(C(=O)NC1CCCC1)N(C(=O)Cn1nnc(-c2ccc(C)o2)n1)c1cccc(O)c1` (stereo not drawn): the inhibition is -4.05%.

As to `C/C(=N\NC(=O)OC(C)(C)C)c1ccc[nH]1`, the inhibition is 94.2% (active).

Take `Cc1cc(-c2ccc(C)c(S(=O)(=O)NC(C)Cc3ccco3)c2)on1` (stereo not drawn): the inhibition was -1.68%.

For the compound `CC(C)=C1SC(N2CCN(c3ccc(C)c(Cl)c3)CC2)=NC1=O`, the inhibition was 7.4%.

In the case of `CSc1ccc(S(=O)(=O)N2CCC(C(=O)NCc3ccncc3)CC2)cc1`, the inhibition was -6.82%.

`CC(C)=C(NC(=O)c1ccco1)C(=O)NCCc1nc2ccccc2[nH]1`: the inhibition is 7.12%.

As for `CCN(CC)c1ccc(C(=O)NNC(=O)CCc2nc3ccccc3c(=O)[nH]2)cc1`, the inhibition is 10.9%.

As to `Cc1cc(-c2ccc(C)c(S(=O)(=O)Nc3ccc(S(N)(=O)=O)cc3)c2)on1`, the inhibition was 29.3%.

Regarding `Oc1ccc(-c2[nH]ncc2-c2nc3ccccc3s2)c(O)c1`, the inhibition is 13.6%.

`COc1ccc(COC(=O)c2n[nH]c3ccccc23)cc1F`: the inhibition is 52.9% (active).

Consider `Cc1cc(C)cc(NC(=O)CN2C(=O)c3ccccc3C2=O)c1`, for which the inhibition was -7.16%.

Turning to `CCn1c(SCC(=O)Nc2nc3ccc(OC)cc3s2)nnc1-c1ccoc1C`, the inhibition was 56.7%.

For `CCn1c(SCC(=O)NC2CC2)nnc1-c1ccccn1`, the inhibition is -11.7%.

For the compound `CC(Cc1cccs1)N(Cc1ccc(Cl)cc1)C(=O)c1ccncc1` (stereo not drawn), the inhibition is -3.64%.

Take `O=C(N/N=C/c1ccc([N+](=O)[O-])cc1)c1c[nH]c2ccccc12`: the inhibition is 35.6%.

In the case of `Cc1cnc(C(=O)N2CCCC(N3CCN(c4ccccc4F)CC3)C2)cn1` (stereo not drawn), the inhibition is -6.28%.

For `NC(=O)CSc1nnc(NC(=O)c2ccc(Br)o2)s1`, the inhibition was 15.2%.

As to `COc1cc(C(=O)N[C@@H](C)C(=O)NCc2ccco2)cc(OC)c1OC`, the inhibition is -3.33%.

On to `O=S1(=O)CCO[C@H]2Cc3ccccc3[C@H]2N1Cc1ccccc1`, for which the inhibition is -2.08%.

Regarding `CCOC(=O)N1CCN(C(=O)c2ccc3c(=O)n(CCc4ccc(OC)c(OC)c4)c(=O)[nH]c3c2)CC1`, the inhibition was -3.86%.

For the compound `O=C(NCC1CCCO1)c1cc2c([nH]c3ccccc32)c(-c2ccc(F)cc2)n1` (stereo not drawn), the inhibition was -7.75%.

On to `Oc1ccc(N2CCN(C(=S)NCc3ccccc3)CC2)cc1`, for which the inhibition is 17.4%.

For `CC1CCCN(c2ccc(C(=O)NCCc3ccccc3)cn2)C1` (stereo not drawn), the inhibition was 78.5% (active).

In the case of `COc1ccc2cc(C(=O)O)n(CC(=O)c3ccccc3)c2c1`, the inhibition is -10.5%.

As to `O=C(Cc1ccsc1)N1CCN(S(=O)(=O)c2cc(C(F)(F)F)cc(C(F)(F)F)c2)CC1`, the inhibition is -17.3%.

Consider `C[C@H]1[C@H]2c3nc4ccccc4n3C[C@H]1ON2C1CCCCC1`, for which the inhibition is -7.22%.

With `Cc1cc(C)nc(Nc2n[nH]c(-c3ccccc3N)n2)n1`, the inhibition is 55% (active).

As to `Fc1ccc(-c2ccc(-c3nn4c(-c5ccco5)nnc4s3)o2)cc1`, the inhibition was 26.5% (active).

Take `COc1ccc(/C=N/NC(=O)c2ccc3c(c2)OCCO3)c(OC)c1`: the inhibition is 45.8%.

With `CSc1ccc(CNC(=O)c2ccc(NC(=O)C3=CSCCO3)cc2)cc1`, the inhibition was 16.6%.

With `CC(C)(C)c1ccc(C(=O)NNC(=O)Cc2ccccc2)cc1`, the inhibition is 76.6% (active).

For the compound `Cc1cc(NC(=O)CSc2nc3c(cc2C#N)CCCCC3)no1`, the inhibition was 78.8% (active).

For `Nc1nc(SCC(=O)Nc2ccc(Cl)cc2C(F)(F)F)n[nH]1`, the inhibition was -27.1%.

For the compound `COc1ccccc1CN1CC(C(=O)NCCc2cn[nH]c2)CCC1=O` (stereo not drawn), the inhibition is 22%.

As for `CCCNC(=O)c1c(N)n(-c2ccc(S(N)(=O)=O)cc2)c2nc3ccccc3nc12`, the inhibition is -14.1%.

With `Cc1ccc(C2=Nc3c(ccc4ccccc34)C(c3ccncc3)=NN2)cc1`, the inhibition is 5.77%.

For `COc1ccc(NC(=O)c2sc3nc(C)nc(N4CCN(c5ccccn5)CC4)c3c2C)c(OC)c1`, the inhibition is -5.19%.

As to `CCOC(=O)c1sc2nc(SC)nc(-c3ccccc3)c2c1N`, the inhibition was -14%.

As for `CCC(C)c1ccc(NC(=S)N2CCCC2)cc1` (stereo not drawn), the inhibition was 68% (active).

Turning to `O=C(N/N=C/c1c(Cl)[nH]c2ccccc12)c1sc2ccccc2c1Cl`, the inhibition is -0.233%.

In the case of `Cc1ccnc(NC(=O)CCCOc2ccccc2)c1`, the inhibition is 31.5%.

Take `COCCCC1CCN(C(=O)C2CCC(=O)N(C3CCCCCC3)C2)CC1` (stereo not drawn): the inhibition is -6.64%.

In the case of `Cc1cc(NC(=O)Nc2ccc(Cl)cc2)n(-c2ccccc2)n1`, the inhibition was 15.7%.

For the compound `COc1ccc(C(C(=O)NC2CCCC2)N(CCCO)C(=O)Cn2nnc(-c3ccc(C)o3)n2)cc1` (stereo not drawn), the inhibition is -6.08%.

In the case of `O=C(c1ccccc1)N1N=C(c2ccccc2O)CC1c1ccc(Br)cc1` (stereo not drawn), the inhibition is 10.4%.

For `CC(C)CNS(=O)(=O)c1ccc(CCC(=O)NCc2ccc(Cl)cc2)cc1`, the inhibition was -10.9%.

For `CCOc1ccc(Nc2oc(Cc3ccccc3)nc2C#N)cc1`, the inhibition was 58.5% (active).

Take `Cc1nn(CC(=O)Nc2ccc(F)cc2)c(=O)c2ccccc12`: the inhibition was -1.35%.

For the compound `CC(=O)c1ccc(NC(=O)CSC(=S)N2CCCC2)cc1`, the inhibition is -2.78%.

Take `COc1ccc(CCNS(=O)(=O)c2cccc3cccnc23)cc1OC`: the inhibition is 18.1%.

For the compound `Fc1ccc2nc(N3CCCCC3)sc2c1`, the inhibition is 82% (active).
